In the library only some 0.4% were active in any assay of this set; here they are far more common.
TRPML1 inh = blocks the human TRPML1 channel; TRPML1-inducible cells, Ca2+ dye fluorescence, FDSS; stronger effect = lower value; inhibition of EC80 agonist-evoked calcium signal; activity change, negative = inhibition, % (test concentration not listed); 390,000 tested, 0.02% active; in the data active means activity change below about -50%; inconclusive means between about -30% and that limit;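 further: stimulus is agonist 54-4 at its EC80 concentration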
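TRPML1-DL cells, Tet-induced overnight (~16 h, 37 °C) at 1,500 cells/well, were loaded with Ca8 no-wash dye plus quencher for 45-90 min at room temperature. Compounds were pinned during FDSS kinetic reading; agonist 54-4 at EC80 (4 uM final) then added.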
EPAC1 antag = antagonists of human EPAC1 | O95398 | EPAC1 GEF assay, Rap1b-BODIPY-GDP exchange fluorescence | Potency, µM (top dose mostly 115 µM), most hits filed as inhibitors | 360,000 tested, 0.14% active | AID 720709; further: nearly all actives have a fitted effect of over 50% in size
EPAC2 agonist = agonists of human EPAC2 (RAPGEF4) | Q8WZA2 | 360,000 tested, 0.079% active | EPAC2 activation, biochemical qHTS; response scale: 100% = 6.5 mM cAMP response | AID 720711 | Potency, µM (doses to about 154 µM), actives largely listed as activators; further: nearly all actives have a fitted effect of over 50% in size
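Readout is BODIPY fluorescence (480 nm excitation, 540 nm emission), which falls as labeled GDP is exchanged off Rap1B. EPAC2 at 100 nM acted on 250 nM RAP1B-BODIPY-GDP with 50 uM GDP present.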
TRPML1 agonist = human mucolipin-1 channel agonism. TRPML1-expressing cells, Ca2+ dye fluorescence, FDSS. AID 624414. activation, % (concentration not given with the values). 410,000 tested, 0.12% active; in the data active means activation above about 50%; inconclusive means mostly about 30% to 49%
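Cells: TRPML1-DL, 1X Tet inducer, ~16 h at 37 degrees C/5% CO2. Dye: ABD Ca8 no-wash + quencher, 45-90 min RT. Read: 10 s baseline, compound add, 110 s agonist phase; 54-4 EC80 (4uM final), 110 s antagonist phase.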
EPAC2 antag = blocks human EPAC2 exchange factor; Q8WZA2; EPAC2 GEF exchange of Rap1B-BODIPY-GDP, fluorescence; Potency, µM (highest dose often 114 µM), actives largely listed as inhibitors; 360,000 tested, 0.18% active; further: nearly all actives have a fitted effect of over 45% in size
EPAC1 agonist = agonists of human EPAC1 | Potency, µM (highest dose often 154 µM), most hits filed as activators | 360,000 tested, 0.073% active | AID 720707 | O95398 | EPAC1 agonist qHTS, biochemical assay; response scale: 100% = response to 6.5 mM cAMP; further: nearly all actives have a fitted effect of over 60% in size
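Read-out is the fluorescence drop as BODIPY-GDP leaves Rap1B (480 nm excitation, 540 nm emission), recorded every 5 minutes over 30 minutes. Reactions held 100 nM EPAC1, 250 nM Rap1B–BODIPY-GDP and 50 uM GDP, with 6.5 mM cAMP setting full activation.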
A number is an active result; . = inactive; ? = inconclusive; / = no result shown. Unless noted, the call rests on the fitted dose curve; in most records, active means well fitted curve in the direction sought with a large enough effect; inconclusive means small, poorly fitted or top-dose-only effect, or another doubt; inactive means no such curve, though single readings can be large; an effect the other way counts as inactive or inconclusive.

SMILES | TRPML1 inh | EPAC1 antag | EPAC2 agonist | TRPML1 agonist | EPAC2 antag | EPAC1 agonist
COc1ccccc1Cc1c(-c2ccc(C)cc2)nc2cc(C)c(Br)c(C)n12 | / | . | . | . | . | ?
O=c1[nH]c(=S)n(-c2ccccc2F)c(O)c1C=Nc1ccc(N2CCOCC2)cc1 | . | . | ? | . | . | 56.2µM
N=C1/C(=C\c2ccc(OC(=O)c3ccccc3Cl)cc2)C(=O)N=C2SC(N3CCOCC3)=NN12 | . | ? | . | . | . | .
O=[N+]([O-])c1ccc(NCc2ccc(Cl)cc2)c2ccncc12 | . | . | . | . | . | .
CC(=O)Nc1ccc(N(C(=O)Cn2nnc3ccccc32)C(C(=O)NC2CCCC2)c2ccc(O)c(O)c2)cc1 (stereo not given) | . | ? | . | . | . | .
CC1(C)N([O])C(c2ccc(C(=O)O)cc2)=[N+]([O-])C1(C)C | / | / | / | . | / | /
NCC(=O)c1cccc([N+](=O)[O-])c1 | / | / | / | . | / | /
COc1ccc(NC(=O)CN(C)C(=O)CSC(c2ccccc2)c2ccccc2)cc1 | . | . | . | . | . | .
COc1ccccc1N=Nc1ccc(N)c(C)c1 | . | ? | . | . | . | .
Nc1ccc2ccc3cccc[n+]3c2c1 | . | . | 112µM | 86.7 | . | 100µM
Cn1cccc1/C=C1/C(=O)NC(=S)N(Cc2ccc(F)cc2)C1=O | . | 15.8µM | . | . | . | .
CN1/C(=C\C=C2C(=O)NC(=S)NC2=O)C(C)(C)c2ccccc21 | . | . | 50.1µM | 116.7 | . | ?
O=c1cc(-c2ccc(O)c(O)c2)oc2cc(O)cc(O)c12 | . | 44.7µM | . | . | . | .
CCOC(=O)[C@]12Cc3ccccc3[C@H]1N(Cc1ccccc1)C(=O)c1cc(OC)ccc12 | / | . | . | . | 28.2µM | .
CCOC(=O)[C@]12Cc3cc(Cl)ccc3[C@H]1N(C(C)C)C(=O)c1ccccc12 | / | . | . | . | 16.8µM | .
O=[N+]([O-])c1ccc(N2CCCCCC2)c2nonc12 | . | . | 100µM | 110.2 | . | 100µM
COC1C(OC(=O)c2ccc(C)[nH]2)C(O)C(Oc2ccc3c(O)c(NC(=O)c4ccc(O)c(CC=C(C)C)c4)c(=O)oc3c2Cl)OC1(C)C (stereo not given) | / | 39.8µM | . | / | . | .
O=[N+]([O-])c1ccc(NCc2ccccc2)c2nonc12 | . | . | 56.2µM | 77.5 | . | 56.2µM
COc1ccc(C(SCC(NC(=O)OCc2ccccc2)C(=O)O)c2ccc(OC)cc2)cc1 (stereo not given) | . | . | . | . | 14.1µM | .
CCOc1ccc(N2C(=O)/C(=C\c3cccs3)C(=O)NC2=S)cc1 | . | . | . | . | . | .
O=[N+]([O-])c1cc([As](=O)(O)c2ccc(O)c([N+](=O)[O-])c2)ccc1O | . | . | . | . | 17.8µM | .
O=C(O)C(NC(=O)c1ccccc1)=C(Cl)Cl | . | ? | . | . | . | .
COc1cccc(C(C)(O)c2nc(-c3cccc(F)c3)cs2)c1 (stereo not given) | / | . | . | . | ? | .
COc1ccc(N=Cc2c(O)n(Cc3ccccc3)c(=S)[nH]c2=O)c(OC)c1 | . | . | 100µM | . | . | .
CCCCN1C(=O)/C(=C\c2ccco2)C(=O)N(CCc2ccccc2)C1=O | . | 25.1µM | . | . | . | .
SMILES | TRPML1 inh | EPAC1 antag | EPAC2 agonist | TRPML1 agonist | EPAC2 antag | EPAC1 agonist
CN(C)c1ccc(N=Cc2c(O)n(CCC3=CCCCC3)c(=O)[nH]c2=O)cc1 | . | . | . | . | . | ?
O=c1cc(C(F)(F)F)c2cc3c4c(c2o1)CCCN4CCC3 | . | . | 44.7µM | 106.0 | . | ?
O=C(C[C@@H]1CC[C@@H]2[C@H](COC[C@H](O)CN2Cc2cccc(C(F)(F)F)c2)O1)NCc1ccc(Cl)cc1 | / | . | . | / | ? | .
O=c1c(O)c(-c2ccc(O)c(O)c2)oc2cc(O)cc(O)c12 | . | ? | . | . | . | .
CCOc1ccc(N2C(=O)/C(=C/c3ccco3)C(=O)NC2=S)cc1 | . | 11.2µM | . | . | ? | .
O=Cc1c(C(=O)O)n(Cc2ccc(Cl)cc2)c2ccccc12 | . | . | . | . | . | 44.7µM
O=C1C(=O)C(Cl)=C(Cl)C(Cl)=C1Cl | / | ? | . | . | . | .
O=C(Nc1ccc(Br)cc1C(=O)c1ccccc1Cl)c1ccccc1F | . | / | / | 77.4 | / | /
Cc1cccc(N2C(=O)NC(=O)/C(=C\c3cc(C)n(-c4sc5c(c4C#N)CCCC5)c3C)C2=O)c1C | . | 35.5µM | . | . | . | .
Cc1ccc(C(=O)CN2CCOCC2)cc1 | / | / | / | . | / | /

Bioassay records from PubChem BioAssay.
